# Bioassay records deposited in PubChem BioAssay by National Center for Advancing Translational Sciences (NCATS).
# Most compounds without a hit are left out; they make up all but 2% or so of the library.
# LDHA inh: inhibitors of human lactate dehydrogenase A. activity change, % (values are at about 110 or 230 µM). P00338. purified LDHA, NADH/diaphorase-resazurin fluorescence; hits give low values. 0.15% of 480,000 active; in the data active = activity change below about -30%; inconclusive = mostly about -25% to -30%;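 also: plate controls were DMSO wells for no effect and wells without enzyme for full effect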
#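 Human LDH5 at 2 nM final in Tris HCl pH 7.4 with 0.06 mM NADH and 0.2 mM pyruvate, reacted 5 minutes at room temperature. Remaining NADH coupled via diaphorase/resazurin; resorufin fluorescence read at 0 and 20 minutes, normalized to enzyme-free and DMSO wells.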
# IDH1 R132H inh: human IDH1 R132H inhibition; 0.093% of 390,000 active; AID 602179; IDH1-R132H enzyme, NADPH consumption, diaphorase/resazurin fluorescence; O75874; Potency, µM (highest dose often 76.6 µM), for inactives: at the top dose activity change, negative = inhibition, hits mostly inhibitors; also: potency is read from the fitted curve at half-maximal effect; % is scaled to controls: 0 for no effect and ±100 for the full control effect; nearly all actives have a fitted effect of over 65% in size
# Target sequence (O75874 whole entry R132H, stated change not applied): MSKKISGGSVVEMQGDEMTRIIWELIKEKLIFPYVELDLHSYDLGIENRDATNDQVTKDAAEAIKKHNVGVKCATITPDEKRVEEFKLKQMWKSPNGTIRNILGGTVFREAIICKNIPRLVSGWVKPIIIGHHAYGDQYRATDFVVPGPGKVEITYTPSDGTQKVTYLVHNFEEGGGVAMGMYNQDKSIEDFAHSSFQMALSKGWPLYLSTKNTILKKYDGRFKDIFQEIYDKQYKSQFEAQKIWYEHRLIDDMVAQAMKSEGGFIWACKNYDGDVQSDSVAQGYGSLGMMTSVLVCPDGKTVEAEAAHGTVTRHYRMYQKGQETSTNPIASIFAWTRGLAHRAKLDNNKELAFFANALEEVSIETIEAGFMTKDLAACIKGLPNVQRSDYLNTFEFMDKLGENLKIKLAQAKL
#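 IDH1-R132H (0.5 ug/mL dispensed) in pH 7.5 Tris buffer was preincubated 30 min with compound, then given a substrate mix of 0.016 mM NADPH and 2 mM alpha-KG for 80 min at room temperature; remaining NADPH was read by diaphorase/resazurin fluorescence.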
# Abeta rescue: A-beta toxicity reversal in yeast | yeast expressing A-beta42, growth rescue, OD600, 48 h; response scale: 0% DMSO, 100% iron-clioquinol control | 0.063% of 410,000 active | Potency, µM (top dose mostly 46.1 µM), actives largely listed as activators | AID 1347071; also: potency is read from the fitted curve at half-maximal effect; nearly all actives have a fitted effect of over 55% in size
#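 Yeast growth medium received pinned compounds, then yeast cells expressing toxic A-beta were added; plates incubated at 30 C for 48 hr. Growth read as absorbance at 600 nm, normalized to DMSO and equimolar FeCl3 plus clioquinol controls.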
# aSyn rescue: inhibitors of alpha-synuclein toxicity in yeast. AID 652106. 0.14% of 370,000 active. Yeast expressing alpha-synuclein, growth rescue, BacTiter-Glo, 24 h. Potency, µM (titrated, usually from 46.1 µM), for the others: at the highest dose growth rescue (activation), hits mostly activators; also: potency is read from the fitted curve at half-maximal effect; % of control where 0% means no effect; nearly all actives have a fitted effect of over 65% in size
#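 Screening used galactose-induced yeast with toxic alpha-synuclein levels, exposed to compound for 24 hr at 30 deg C. Cell growth, read with BacTiter-Glo luminescence, gave the measured signal.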
# FUS suppressor: suppressors of FUS proteinopathy in yeast. Potency, µM (titrated, usually from 76.6 µM), usual class: activators. 0.24% of 390,000 active. AID 1347120. S. cerevisiae FUS-expressing, growth rescue, OD600, 24 h;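 also: potency is read from the fitted curve at half-maximal effect; plate controls were DMSO vehicle for no effect and reference control for full effect; nearly all actives have a fitted effect of over 55% in size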
#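 Yeast FUS proteinopathy model; galactose-induced FUS (2%), starting OD 0.005. Cpds in dilution series, 24hr, 30C, 99% humidity. Abs 600 nm growth. Pos ctrl CP55940 (top 92uM final); neg ctrl DMSO.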
# TDP43 rescue: rescues yeast growth from TDP-43 toxicity | TDP-43 expressing yeast growth rescue, BacTiter-Glo, 24 h | Potency, µM (series often up to 46.1 µM), without a hit: top-dose growth rescue (activation), most hits filed as activators | 1.8% of 410,000 active | AID 652104; also: potency is read from the fitted curve at half-maximal effect; % of control where 0% means no effect; nearly all actives have a fitted effect of over 50% in size
#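 Cell-based yeast growth screen: TDP-43 expression induced in galactose, inoculum OD600=0.02 after raffinose pregrowth to mid-log. Read-out BacTiter-Glo luminescence at 24 hr, 30 deg C; inhibition of toxicity seen as signal increase.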
# Active calls of the source: *; i = inactive; ? = inconclusive; nt = no result given; [ ] = dose if it differs, or a comment. Unless noted, calls follow the shape of the dose curve; as a rule, active = well fitted curve in the direction sought with a large enough effect; inconclusive = small, poorly fitted or top-dose-only effect, or another doubt; inactive = no such curve, though single readings can be large; an effect the other way counts as inactive or inconclusive.
SMILES,LDHA inh,IDH1 R132H inh,Abeta rescue,aSyn rescue,FUS suppressor,TDP43 rescue
COc1ccc(-c2nc(C)c(CCNC(=O)c3cc(OC)c(OC)c(OC)c3)s2)cc1OC,0,-3%,i,3%,i,5%
O=C(CCC1N=C2c3ccccc3N=C(SCc3cccc(Cl)c3)N2C1=O)NCCc1ccccc1 (configuration not stated),-5,18%,i,nt,?,?
CCN(CC)c1cc(C)nc(Nc2ccc(NS(=O)(=O)c3cc(C(C)(C)C)ccc3OC)cc2)n1,-23,nt,nt,nt,nt,nt
Cc1cc(/C=C/C(=O)c2cccs2)cc(C)c1O,3,nt,nt,nt,nt,nt
FC(F)Oc1ccc(NC(=S)NC2CCCCCCC2)cc1,-7,5%,11µM*,-9%,i,24%
O=C(Oc1ccc2ccc(O)cc2c1)C1CCCCC1,-3,12%,i,-4%,i,22µM*
COc1cccc(OC)c1C(=O)Oc1ccc2c(c1)O/C(=C\c1ccc(C(C)C)cc1)C2=O,-18,nt,nt,nt,nt,nt
Cc1cc(C)c(S(=O)(=O)NCCn2c(C)cc3ccccc32)c(C)c1,-4,4%,7.9µM*,?,?,35µM*
O=C(O)C1=CC(=C(c2ccc(O)c(C(=O)O)c2)c2ccc(O)c(C(=O)O)c2)C=CC1=O,-75*,nt,nt,-33%,nt,nt
COc1cccc2cc(C(=O)Nc3ccccc3Oc3ccccc3)c(=O)oc12,-19,nt,nt,nt,nt,nt
ONC(=Nc1ccccc1)c1ccc(Cl)cc1,-4,0%,i,8%,i,13µM*
O=C(COc1ccccc1)Nc1nnc(-c2ccc3c(c2)CCCC3)o1,-2,-6%,?,10µM*,i,11µM*
Cc1nc(-c2ccccc2)nc(Cl)c1Cl,-1,-3%,i,0%,i,0%
O=C(Nc1nc(-c2cc3ccccc3oc2=O)cs1)c1ccco1,-14,-1%,i,-8%,i,3.5µM*
Cc1ccc(OCC(=O)Nc2ccc(S(=O)(=O)N3CCCCC3)cc2)c([N+](=O)[O-])n1,-13,-13%,i,1%,i,-18%[0.397 µM]
COc1cc(C(O)c2nc(/C=C/c3ccccc3)cs2)ccc1F (configuration not stated),0,nt,i,4%,i,22µM*
COCCN(Cc1cccs1)S(=O)(=O)c1cc(-c2cc(C)no2)ccc1C,-2,23%,i,nt,i,35µM*
O=C(COc1ccccc1)Nc1nnc(-c2ccc(F)cc2)o1,1,12%,?,18µM*,i,?
O=c1oc2cc(Br)ccc2n1CSC1=NCCS1,-4,7%,i,-8%,i,13µM*
Cc1oc(-c2ccccc2Cl)nc1CS(=O)CC(=O)N1CCN(c2cccc(C(F)(F)F)c2)CC1 (configuration not stated),13,20%,i,nt,25µM*,?
O=C(OCC1CC1(Cl)Cl)c1ccccc1C(=O)c1ccc(Cl)cc1 (configuration not stated),0,nt,nt,nt,nt,nt
CCOC(=O)[C@]12CCCC=C1N(CCC1=CCCCC1)C(=O)[C@H](CC(=O)NCCc1ccccc1OC)C2,0,nt,i,6%,i,20µM*
C=CCN(CC=C)C(=S)NC(=O)c1ccc(C)c(Br)c1,-5,8%,i,14µM*,nt,?
Cc1cccc2[nH]cc(C3=CCN(C(=O)CCc4ccccc4)CC3)c12,12,nt,nt,nt,nt,nt
O=C(C=Cc1ccccc1)Nc1ccccc1,-6,13%,i,-28%,i,-20%
SMILES,LDHA inh,IDH1 R132H inh,Abeta rescue,aSyn rescue,FUS suppressor,TDP43 rescue
Oc1ccccc1Cc1c(O)ccc2ccccc12,2,3%,i,18%,i,16µM*
COc1cccc(/C=C2\SC(N3CCC(C)CC3)=NC2=O)c1OC,2,0%,i,1%,i,?
COc1cccc(/C=C(/C(=O)OCC(N)=O)c2ccccc2)c1,-4,4%,i,-1%,i,-9%
CCOC(=O)C1=C(C)N=c2s/c(=C\c3ccc(OCC(=O)O)cc3)c(=O)n2C1c1ccccc1 (configuration not stated),-2,-1%,i,0%,?,-3%
O=C(O)CNC(=O)/C=C/c1ccc(Cl)cc1Cl,-8,5%,i,-3%,i,5%
COc1ccc(S(=O)(=O)N2CCN(C(=O)c3oc4ccccc4c3C)CC2)cc1,-4,6%,i,-15%,?,11µM*
Cc1cc(C)cc(N2C(=O)CC(Sc3ccccc3C(=O)O)C2=O)c1 (configuration not stated),-6,3%,i,-75%,i,22µM*
O=c1c2ccccc2ncn1Cc1cccc2ccccc12,-3,-2%,i,19%,i,11µM*
COC(=O)c1cc2oc3ccccc3c2n1Cc1ccccn1,-2,11%,i,-20%,i,13µM*
O=C1c2ccccc2C(=O)N1CCC1(O)C(c2ccccc2)=Nc2ccccc21 (configuration not stated),1,-10%,i,2%,i,24%
COc1ccc(CCNC(=O)C(C)C)cc1,-6,nt,nt,nt,nt,nt
CCN(C(=O)CSc1nc2ccccc2n1Cc1ccc(C(=O)OC)cc1)c1ccccc1,-2,-12%,i,nt,i,20%
O=C(CN1CCN(S(=O)(=O)c2ccccc2F)CC1)N1CCc2ccccc2C1,-47*,0%,i,-4%,i,-8%
CCNc1nc(NC(C)C)nc(SCCOc2ccc(C)cc2)n1,-4,8%,i,-12%,i,13µM*
Cc1ccccc1OC(C)C(=O)Nc1ccc2c(c1)OCCO2 (configuration not stated),-5,8%,i,6%,i,11µM*
O=C(Nc1cccc(C(F)(F)F)c1)C1Cc2c(-c3ccco3)ccnc2O1 (configuration not stated),-8,nt,i,2%,i,15%
O=C(CCc1cc(Cl)no1)Nc1ccc2oc(-c3ccc(F)cc3)cc(=O)c2c1,-7,nt,nt,nt,nt,nt
COc1ccc(-c2cc(C#N)nc(Cl)n2)cc1,-9,19%,i,-9%,i,4µM*
CC(C)c1ccc2nc(NC(=O)C3CC3)sc2c1,-1,4%,i,-15%,i,22µM*
Cc1cc(C)c2ccc(/C=N/O)nc2c1O,3,1%,?,13µM*,i,21%
Cc1cc(C(=O)N2CCN(Cc3ccccc3)CC2)ccc1[N+](=O)[O-],0,3%,i,2%,i,12%
Cn1c(C=C(C#N)C#N)ccc1-c1cc(Cl)ccc1Cl,7,nt,nt,nt,nt,nt
Cc1ccc(-c2ccnc3cc(C)nn23)cc1,-5,6%,i,8%,i,20µM*
CS(=O)(=O)c1ncc(Cl)c(C(=O)N2CCN(c3cccc(Cl)c3)CC2)n1,-1,3%,i,9%,i,13µM*
